# Test results: PubChem BioAssay (NCATS)
# Several values for one entry are separate records, joined by “and”; a condition that tells them apart may be missing. Equal entries are not always repeated. Records with an inconclusive call do not appear. A call without a number means that no potency is given here. A structure can be active in one record and inactive in another. Activity calls are given as the source filed them. Unless noted, the call rests on the fitted dose curve; in most records, active means well fitted curve in the direction sought with a large enough effect; inconclusive means small, poorly fitted or top-dose-only effect, or another doubt; inactive means no such curve, though single readings can be large; an effect the other way counts as inactive or inconclusive.
# How the values were obtained:
# [1] = target: Voltage-gated inwardly rectifying potassium channel KCNH2 (Homo sapiens) (UniProt Q12809); experiment: qHTS Assay for Small Molecule Inhibitors of the Human hERG Channel Activity (AID 588834);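 further: lower thallium flux fluorescence means stronger hERG block; nearly all actives have a fitted effect of over 50% in size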; further: potency means the concentration at half of the fitted maximal effect
# Voltage-gated inwardly rectifying potassium channel KCNH2 (Homo sapiens), sequence (Q12809 whole entry, looked up): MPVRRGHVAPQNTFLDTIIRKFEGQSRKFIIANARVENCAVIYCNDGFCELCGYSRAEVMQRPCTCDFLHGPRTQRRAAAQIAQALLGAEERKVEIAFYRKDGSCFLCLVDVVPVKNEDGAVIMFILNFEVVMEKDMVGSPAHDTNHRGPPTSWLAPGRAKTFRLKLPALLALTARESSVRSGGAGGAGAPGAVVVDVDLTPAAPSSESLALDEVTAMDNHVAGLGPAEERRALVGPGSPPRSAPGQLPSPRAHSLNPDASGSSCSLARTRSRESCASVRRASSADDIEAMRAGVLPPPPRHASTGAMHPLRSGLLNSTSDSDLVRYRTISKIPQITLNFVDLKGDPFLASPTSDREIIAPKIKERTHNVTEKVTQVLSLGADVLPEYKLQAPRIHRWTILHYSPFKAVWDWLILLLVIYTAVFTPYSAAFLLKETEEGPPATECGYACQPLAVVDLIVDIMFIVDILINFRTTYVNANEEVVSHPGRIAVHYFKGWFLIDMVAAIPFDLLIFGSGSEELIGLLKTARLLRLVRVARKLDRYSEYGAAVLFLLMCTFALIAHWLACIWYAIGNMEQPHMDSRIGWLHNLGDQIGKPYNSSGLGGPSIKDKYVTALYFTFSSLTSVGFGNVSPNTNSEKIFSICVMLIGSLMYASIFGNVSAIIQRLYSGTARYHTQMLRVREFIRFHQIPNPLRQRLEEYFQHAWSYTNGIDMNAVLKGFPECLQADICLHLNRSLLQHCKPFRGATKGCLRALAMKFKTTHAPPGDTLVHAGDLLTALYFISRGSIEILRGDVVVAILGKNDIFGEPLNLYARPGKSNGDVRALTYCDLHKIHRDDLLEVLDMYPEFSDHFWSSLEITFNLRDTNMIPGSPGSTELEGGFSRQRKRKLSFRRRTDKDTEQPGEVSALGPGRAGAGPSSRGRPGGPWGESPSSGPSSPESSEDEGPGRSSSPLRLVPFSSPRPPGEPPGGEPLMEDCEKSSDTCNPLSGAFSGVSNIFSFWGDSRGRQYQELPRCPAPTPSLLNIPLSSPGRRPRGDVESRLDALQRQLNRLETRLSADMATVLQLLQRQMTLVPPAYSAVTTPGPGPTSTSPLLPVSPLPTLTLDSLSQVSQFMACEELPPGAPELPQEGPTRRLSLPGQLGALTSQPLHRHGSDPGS
# Summary of the method: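 hERG-BacMam U2OS, 2000 cells/well; 0.7X FluxOR loading 1 hr RT dark; cpd ~10 min 37 °C; stim buffer; FDSS fluorescence 2 min @ 1 s; AC50 Hill fit.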
# [2] = target: Peroxisome proliferator-activated receptor gamma (Homo sapiens) (UniProt P37231); experiment: qHTS assay for small molecule agonists of peroxisome proliferator-activated receptor gamma signaling (AID 588536; active means well fitted curve in the direction sought with a large enough effect in the signal ratio, with a control signal flat, not every such curve was filed as active; the % refers to the signal ratio)
# Peroxisome proliferator-activated receptor gamma (Homo sapiens), sequence (P37231 whole entry, looked up): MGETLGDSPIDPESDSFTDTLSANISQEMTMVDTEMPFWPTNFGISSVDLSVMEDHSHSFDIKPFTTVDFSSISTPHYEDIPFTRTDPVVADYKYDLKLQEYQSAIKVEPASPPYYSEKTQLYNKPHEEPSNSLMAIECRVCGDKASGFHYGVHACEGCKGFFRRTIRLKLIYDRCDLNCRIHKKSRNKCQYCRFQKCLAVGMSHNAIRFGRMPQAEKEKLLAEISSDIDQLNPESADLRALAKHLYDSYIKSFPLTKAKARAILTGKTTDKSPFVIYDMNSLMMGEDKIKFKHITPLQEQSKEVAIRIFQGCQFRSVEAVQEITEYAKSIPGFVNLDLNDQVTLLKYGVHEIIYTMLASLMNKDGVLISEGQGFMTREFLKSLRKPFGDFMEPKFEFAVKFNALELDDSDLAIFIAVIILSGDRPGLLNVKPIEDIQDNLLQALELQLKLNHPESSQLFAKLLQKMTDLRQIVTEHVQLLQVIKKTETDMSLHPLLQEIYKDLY
# Summary of the method: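 PPAR-gamma-UAS-bla HEK293 cells in medium with 1% charcoal/dextran-treated FBS were exposed to compounds for 16 h at 37 C. Beta-lactamase activity was read with CCF4 substrate (405 nm excitation, 460/530 nm emission).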
# [3] = target: Peroxisome proliferator-activated receptor gamma (Homo sapiens) (UniProt P37231); experiment: qHTS assay for small molecule antagonists of peroxisome proliferator-activated receptor gamma signaling (AID 588537; active means well fitted inhibition curve with a large enough effect in the signal ratio, with a control signal flat, not every such curve was filed as active; the % refers to the signal ratio; further: potency means the concentration at half of the fitted maximal effect)
# Summary of the method: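 Antagonist mode, beta-lactamase reporter in HEK293; charcoal/dextran FBS 1%; 3000 cells/well, 37 C 6-6.5 h; cpd titration + rosiglitazone 50 nM final, 16 h 37 C; CCF4, 2 h RT; 460/530 nm; Hill fit → IC50, efficacy.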
# [4] = target: Vitamin D3 receptor (Homo sapiens) (UniProt P11473); experiment: qHTS assay for small molecule agonists of vitamin D receptor signaling (AID 588543; calls by dose curve)
# Vitamin D3 receptor (Homo sapiens), sequence (P11473 whole entry, looked up): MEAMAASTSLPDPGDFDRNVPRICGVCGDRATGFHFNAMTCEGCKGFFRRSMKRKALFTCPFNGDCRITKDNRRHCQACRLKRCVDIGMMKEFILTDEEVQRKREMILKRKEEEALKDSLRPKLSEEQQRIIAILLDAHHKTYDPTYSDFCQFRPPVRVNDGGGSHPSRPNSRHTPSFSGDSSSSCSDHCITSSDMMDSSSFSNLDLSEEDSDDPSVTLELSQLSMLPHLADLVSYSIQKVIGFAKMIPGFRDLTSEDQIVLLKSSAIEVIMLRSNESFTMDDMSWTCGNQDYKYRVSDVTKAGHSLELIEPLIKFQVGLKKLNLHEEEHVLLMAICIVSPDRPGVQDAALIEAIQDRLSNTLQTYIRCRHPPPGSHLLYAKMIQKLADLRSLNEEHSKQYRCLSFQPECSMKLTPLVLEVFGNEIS
# Summary of the method: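 Reporter cells (HEK293T, VDR-UAS-bla) were seeded in medium with 2% charcoal-stripped serum and incubated 5 h, then compounds in concentration series were added for 16 h at 37 °C. Stimulation was scaled between DMSO basal and 50 nM 1α,25-dihydroxyvitamin D3.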
# [5] = qHTS assay for small molecule agonists of retinoid X receptor alpha signaling (AID 588544; calls by dose curve); details: HEK293T RXRa-UAS-bla, beta-lactamase reporter, 18 h; 530 nm emission
# [6] = target: Retinoic acid receptor RXR-alpha (Homo sapiens) (UniProt P19793); experiment: as above
# Retinoic acid receptor RXR-alpha (Homo sapiens), sequence (P19793 whole entry, looked up): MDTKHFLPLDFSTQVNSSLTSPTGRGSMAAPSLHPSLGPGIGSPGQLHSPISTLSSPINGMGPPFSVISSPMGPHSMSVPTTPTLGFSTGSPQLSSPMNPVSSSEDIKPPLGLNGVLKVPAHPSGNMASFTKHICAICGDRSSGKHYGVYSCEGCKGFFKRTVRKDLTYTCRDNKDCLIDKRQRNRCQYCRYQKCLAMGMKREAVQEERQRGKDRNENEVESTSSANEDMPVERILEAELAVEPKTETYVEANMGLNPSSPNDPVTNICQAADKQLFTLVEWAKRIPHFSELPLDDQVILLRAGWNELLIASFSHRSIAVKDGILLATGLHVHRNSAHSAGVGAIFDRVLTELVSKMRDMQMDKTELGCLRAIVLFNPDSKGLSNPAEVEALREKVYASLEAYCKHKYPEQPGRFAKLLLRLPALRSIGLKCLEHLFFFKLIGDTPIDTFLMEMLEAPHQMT
# [7] = qHTS assay for small molecule antagonists of retinoid X receptor alpha signaling (AID 588546; active means well fitted inhibition curve with a large enough effect in the signal ratio, with a control signal flat, not every such curve was filed as active; the % refers to the signal ratio; further: potency means the concentration at half of the fitted maximal effect;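 on max response: cells stimulated with 9-cis-retinoic acid as agonist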); details: HEK293T RXRa-UAS-bla, beta-lactamase ratio, antagonist mode; measured here: W530 green channel, cytotoxicity proxy
# Summary of the method: (§1)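 Beta-lactamase reporter inhibition, read as CCF4 fluorescence ratio (ex 405, em 460/530 nm) after 2 h at RT. HEK293T UAS-bla cells, 2500/well, were stimulated with 9-cis-RA at 500 or 100 nM final alongside test compound for 18 h at 37 C.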
# [8] = target: Retinoic acid receptor RXR-alpha (Homo sapiens) (UniProt P19793); experiment: as above; details: HEK293T RXRa-UAS-bla, beta-lactamase ratio, antagonist mode
# Summary of the method: as §1
# [9] = target: Thyroid hormone receptor beta (Homo sapiens) (UniProt P10828); experiment: qHTS assay for small molecule antagonists of thyroid hormone receptor beta signaling (AID 588547; active means well fitted inhibition curve with a large enough effect in the signal ratio, with a control signal flat, not every such curve was filed as active; the % refers to the signal ratio;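 further: cells stimulated with 0.4 nM T3 agonist during compound exposure; series mostly up to about 77 µM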); details: TR-UAS-bla HEK293, beta-lactamase ratio, antagonist mode, 18 h
# Thyroid hormone receptor beta (Homo sapiens), sequence (P10828 whole entry, looked up): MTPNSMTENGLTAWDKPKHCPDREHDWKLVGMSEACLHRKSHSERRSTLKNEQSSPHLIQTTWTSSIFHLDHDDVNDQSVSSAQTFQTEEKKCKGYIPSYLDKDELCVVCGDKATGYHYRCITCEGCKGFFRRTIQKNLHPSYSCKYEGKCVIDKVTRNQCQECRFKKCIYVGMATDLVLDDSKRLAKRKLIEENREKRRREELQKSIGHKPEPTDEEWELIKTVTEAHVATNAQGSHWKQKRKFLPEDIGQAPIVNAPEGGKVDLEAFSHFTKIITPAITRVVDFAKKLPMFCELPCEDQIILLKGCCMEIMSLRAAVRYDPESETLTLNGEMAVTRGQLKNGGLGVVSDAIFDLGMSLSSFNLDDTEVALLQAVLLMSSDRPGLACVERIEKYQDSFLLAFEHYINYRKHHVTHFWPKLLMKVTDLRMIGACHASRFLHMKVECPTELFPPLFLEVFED
# Summary of the method: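 Inhibition of T3-driven (0.4nM final) beta-lactamase reporter activity was measured over 0.59 nM to 92 uM compound after 18 h at 37 C. The cells were GripTite HEK293 TR-UAS-bla in charcoal/dextran-stripped serum, with CCF4 ratio read-out and IC50 from Hill fits.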
# [10] = target: Luciferin 4-monooxygenase (Photinus pyralis) (UniProt P08659); experiment: Biochemical firefly luciferase enzyme assay for NPC (AID 624030);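 further: purified P. pyralis luciferase at 10 nM with luciferin and ATP substrate; series mostly up to about 59 µM; nearly all actives have a fitted effect of over 70% in size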
# Luciferin 4-monooxygenase (Photinus pyralis), sequence (P08659 whole entry, looked up): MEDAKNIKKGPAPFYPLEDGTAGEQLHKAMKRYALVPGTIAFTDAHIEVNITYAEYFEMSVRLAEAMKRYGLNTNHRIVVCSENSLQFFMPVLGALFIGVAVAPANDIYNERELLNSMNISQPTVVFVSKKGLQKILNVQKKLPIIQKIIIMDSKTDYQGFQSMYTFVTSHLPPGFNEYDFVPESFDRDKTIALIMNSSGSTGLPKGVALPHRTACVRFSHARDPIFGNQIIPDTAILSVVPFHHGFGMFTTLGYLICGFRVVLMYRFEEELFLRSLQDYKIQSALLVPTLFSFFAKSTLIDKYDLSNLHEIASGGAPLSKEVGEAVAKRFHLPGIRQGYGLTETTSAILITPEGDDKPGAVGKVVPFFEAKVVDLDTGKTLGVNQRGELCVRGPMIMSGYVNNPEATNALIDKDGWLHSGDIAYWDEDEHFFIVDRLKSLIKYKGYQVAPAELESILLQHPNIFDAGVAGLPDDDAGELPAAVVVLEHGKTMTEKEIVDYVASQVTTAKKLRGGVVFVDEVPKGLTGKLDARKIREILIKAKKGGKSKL
# Summary of the method: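 Direct inhibition of firefly luciferase enzyme (10 nM final, 50 mM Tris Acetate) assessed by luminescence within 5 minutes. Percent activity scaled between DMSO and PTC124 positive control, with concentration-effect curves classified by fit quality and response.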
# [11] = S16 Schwann cell viability assay (CellTiter-Glo assay) (AID 624031); further: nearly all actives have a fitted effect of over 70% in size; further: potency means the concentration at half of the fitted maximal effect
# Summary of the method: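 Untransfected S16 rat Schwann cells; compound 24 h, 37 °C/5% CO2; CellTiter-Glo ATP luminescence. % activity vs no-cell wells and DMSO controls (0%); concentration-effect curves classed by r2, response magnitude, activity.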
# [12] = S16 Schwann cell PMP22 intronic element firefly luciferase assay (AID 624032); further: nearly all actives have a fitted effect of over 30% in size; further: potency means the concentration at half of the fitted maximal effect
# Summary of the method: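 Luciferase reporter of PMP22 intronic-element expression in stably transfected S16 rat Schwann cells, read by ONE-Glo luminescence after 24 h compound exposure at 37 C. Activity scaled between DMSO (0%) and positive-control PTC124; concentration-effect curves quality-classified.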
# [13] = qHTS assay for small molecule antagonists of peroxisome proliferator-activated receptor delta signaling (AID 588535; active means well fitted inhibition curve with a large enough effect in the signal ratio, with a control signal flat, not every such curve was filed as active; the % refers to the signal ratio; further: potency means the concentration at half of the fitted maximal effect;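 on max response: cells co-treated with a PPAR-delta agonist as stimulator during compound exposure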); details: HEK293T PPARd-UAS-bla, beta-lactamase FRET ratio, 18 h; 460 nm channel
# Summary of the method: (§2)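 HEK293T PPAR-delta-UAS-bla cells, 4000/well, 2% charcoal/dextran FBS; 5 h 37 C; cpd titration; 18 h 37 C; CCF4 2 h RT; FI 460/530 nm; Hill fit → IC50, efficacy.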
# [14] = target: Peroxisome proliferator-activated receptor delta (Homo sapiens) (UniProt Q03181); experiment: as above
# Peroxisome proliferator-activated receptor delta (Homo sapiens), sequence (Q03181 whole entry, looked up): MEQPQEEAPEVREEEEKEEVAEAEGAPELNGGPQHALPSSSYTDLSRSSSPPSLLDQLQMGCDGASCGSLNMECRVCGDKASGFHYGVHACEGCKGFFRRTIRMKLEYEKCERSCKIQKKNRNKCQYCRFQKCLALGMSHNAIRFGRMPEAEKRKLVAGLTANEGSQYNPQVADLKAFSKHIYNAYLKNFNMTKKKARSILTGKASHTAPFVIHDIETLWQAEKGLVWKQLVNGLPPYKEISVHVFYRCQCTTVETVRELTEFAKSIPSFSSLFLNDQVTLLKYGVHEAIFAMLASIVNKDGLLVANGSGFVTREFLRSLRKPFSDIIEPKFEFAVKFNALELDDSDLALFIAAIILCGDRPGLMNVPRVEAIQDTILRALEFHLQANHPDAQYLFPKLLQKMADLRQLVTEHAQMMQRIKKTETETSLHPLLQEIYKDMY
# Summary of the method: as §2
# [15] = S16 Schwann cell PMP22 intronic element beta-lactamase assay (AID 624044; calls by dose curve; further: nearly all actives have a fitted effect of over 15% in size; further: potency means the concentration at half of the fitted maximal effect)
# Summary of the method: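 Rat S16 Schwann cells with beta-Lac driven by a PMP22 intronic element, compound-treated 24 h at 37 °C. LiveBLAzer FRET B/G read: 460 nm normalized to potassium clavulanate vs DMSO; 535 nm FRET as viability; concentration-effect curves classified.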
structure (smiles),measurement,setting,value
CC1=C2[C@H]3OC(=O)[C@@H](C)[C@@H]3CC[C@@]2(C)C=CC1=O,Potency,[1],inactive
O=c1n(Cl)c(=O)n(Cl)c(=O)n1Cl,outcome,[2],inactive
same,Potency,[3],inactive
same,outcome,[4],inactive
same,max response,[5],-19.7%
same,outcome,[6],inactive
same,max response,[7],-7.37%
same,max response,[8],2.47% (inactive)
same,activity change % (negative = inhibition),[9],4.09% (inactive)
same,Potency,[1],inactive
same,Potency,[10],inactive
same,Potency,[11],inactive
same,Potency,[12],inactive
C=CCOC(Cn1ccnc1)c1ccc(Cl)cc1Cl (stereo not given),max response,[13],-52.6% and -29.4%
same,Potency,[14],inactive
same,outcome,[4],inactive
same,max response,[5],-17.1% and -12.6%
same,outcome,[6],inactive
same,max response,[7],-20.1% and -17.9%
same,max response,[8],-20.3% (inactive) and -31.1% (inactive)
same,Potency,[10],inactive
same,Potency,[11],inactive
same,Potency,[15],inactive
CCOP(=S)(OCC)O/N=C(\C#N)c1ccccc1,activity change % (negative = inhibition),[9],19.6% (inactive)
same,Potency,[10],inactive
CN(C)C(=S)SSC(=S)N(C)C,max response,[13],11.3%
same,Potency,[14],inactive
same,outcome,[4],inactive
same,max response,[7],18.1%
same,Potency,[8],44.7 µM (active)
same,Potency,[1],inactive and 44.7 µM (active)
same,Potency,[11],2.56 µM (active)
same,Potency,[12],1.44 µM (active)
CCNc1nc(Cl)nc(NCC)n1,outcome,[2],inactive
same,Potency,[3],inactive
same,outcome,[4],inactive
same,max response,[5],-18.2%
same,outcome,[6],inactive
same,max response,[7],-7.93%
same,max response,[8],2.68% (inactive)
same,activity change % (negative = inhibition),[9],3.97% (inactive)
same,Potency,[1],inactive
same,Potency,[10],inactive
same,Potency,[11],inactive
same,Potency,[12],inactive
CN(C)c1ccc(C(=C2C=CC(=[N+](C)C)C=C2)c2ccccc2)cc1,Potency,[1],inactive
C[C@@H]1C[C@@H]([C@H](O)CC2CC(=O)NC(=O)C2)C(=O)[C@@H](C)C1,max response,[13],-115% and -59.6%
same,Potency,[14],316 nM (active) and 199 nM (active)
same,outcome,[2],inactive
same,max response,[5],-10.1%
same,outcome,[6],inactive
same,activity change % (negative = inhibition),[9],-37.8% (inactive)
same,Potency,[1],inactive
O=C(Nc1ccc(Cl)cc1)Nc1ccc(Cl)c(Cl)c1,max response,[7],-4.96%
same,Potency,[8],10 µM (active)
same,Potency,[12],inactive
COP(=O)(OC)C(O)C(Cl)(Cl)Cl (stereo not given),outcome,[4],inactive
same,Potency,[1],inactive
same,Potency,[10],inactive
same,Potency,[11],inactive
same,Potency,[12],inactive
same,Potency,[15],inactive
COP(=O)(OC)OC=C(Cl)Cl,max response,[13],3.66% and 4.74% and -42.4%
same,Potency,[14],inactive
same,outcome,[2],inactive
same,max response,[5],-12.2% and -24.6% and -4.24%
same,outcome,[6],inactive
same,max response,[7],-12% and -6.53% and -17.3%
same,max response,[8],5.84% (inactive) and -9.46% (inactive) and -14.2% (inactive)
same,activity change % (negative = inhibition),[9],-21% (inactive) and -1.19% (inactive) and -2.09% (inactive)
same,Potency,[1],inactive
same,Potency,[10],inactive
same,Potency,[11],inactive
same,Potency,[15],15.8 µM (active)
c1cc(CN2CCCCC2)cc(OCCCNc2nc3ccccc3s2)c1,Potency,[1],12.6 µM (active)
C[C@H]1C(=O)O[C@@H]2CCN3CC=C(COC(=O)[C@](C)(O)[C@]1(C)O)[C@H]23,outcome,[2],inactive
same,Potency,[3],inactive
same,outcome,[4],inactive
same,max response,[5],-6.89%
same,outcome,[6],inactive
same,max response,[7],-18.5%
same,max response,[8],-1.01% (inactive)
same,Potency,[1],inactive
same,Potency,[10],inactive
same,Potency,[11],inactive
same,Potency,[12],inactive
CCOC(=O)c1cncn1C(C)c1ccccc1 (stereo not given),Potency,[1],inactive
C=CCN1CC[C@]23CCCC[C@H]2[C@H]1Cc1ccc(O)cc13,Potency,[1],inactive
CC(C)=C[C@@H]1[C@@H](C(=O)OCc2coc(Cc3ccccc3)c2)C1(C)C,Potency,[1],inactive
N#Cc1nn(-c2c(Cl)cc(C(F)(F)F)cc2Cl)c(N)c1S(=O)C(F)(F)F (stereo not given),activity change % (negative = inhibition),[9],-25.5% (inactive)
same,Potency,[1],inactive
same,Potency,[10],inactive
same,Potency,[11],inactive
same,Potency,[12],10.2 µM (active)
C[C@@H]1CN(C2CCC(C#N)(c3ccc(F)cc3)CC2)CC[C@]1(C(=O)O)c1ccccc1 (stereo not given in full),Potency,[1],inactive
CCC(=O)O[C@H]1CC[C@H]2[C@@H]3CCC4=CC(=O)CC[C@]4(C)[C@H]3CC[C@]12C,max response,[13],-14.3%
same,Potency,[14],inactive
same,outcome,[4],inactive
same,max response,[7],1.48%
same,max response,[8],-0.425% (inactive)
same,activity change % (negative = inhibition),[9],4.79% (inactive)
same,Potency,[1],inactive
same,Potency,[10],inactive
same,Potency,[11],inactive
same,Potency,[12],inactive
Oc1ccc(Cl)cc1Cc1cc(Cl)ccc1O,Potency,[3],35.5 µM (active)
same,max response,[7],-8.06%
same,Potency,[8],14.1 µM (active)
same,Potency,[1],inactive
CNC(=O)Oc1cccc2ccccc12,max response,[13],25.4%
same,Potency,[14],inactive
same,outcome,[4],inactive
same,max response,[5],-5.93% and -0.426%
same,outcome,[6],inactive
same,max response,[7],-8.18% and 5.92%
same,max response,[8],8.76% (inactive) and -2.97% (inactive)
same,activity change % (negative = inhibition),[9],-1.73% (inactive) and -9.05% (inactive)
same,Potency,[1],inactive
same,Potency,[10],inactive
same,Potency,[11],inactive
same,Potency,[15],inactive
CCCC[N+]1(C)[C@@H]2CC(OC(=O)[C@H](CO)c3ccccc3)C[C@H]1[C@@H]1O[C@@H]12 (stereo not given in full),Potency,[1],inactive
CC[n+]1c(-c2ccccc2)c2cc(N)ccc2c2ccc(N)cc21,max response,[13],-102%
same,Potency,[14],31.6 µM (active)
same,outcome,[4],inactive
same,max response,[7],-17.9%
same,Potency,[8],8.91 µM (active)
same,Potency,[1],inactive
same,Potency,[10],inactive
same,Potency,[11],inactive
same,Potency,[12],inactive
Cc1ccc(N=CN(C)C=Nc2ccc(C)cc2C)c(C)c1,outcome,[4],inactive
same,max response,[7],-10.6%
same,max response,[8],-33.7% (inactive)
same,Potency,[10],inactive
same,Potency,[11],inactive
same,Potency,[12],inactive
same,Potency,[15],inactive
CCCCCCCCCCCC[N+](C)(C)CCOc1ccccc1,outcome,[4],inactive
same,Potency,[1],2.82 µM (active) and 5.01 µM (active)
same,Potency,[10],inactive
same,Potency,[11],32.2 µM (active)
same,Potency,[12],25.6 µM (active)
same,Potency,[15],inactive
O=C(NC(=O)c1c(F)cccc1F)Nc1cc(Cl)c(OC(F)(F)C(F)C(F)(F)F)cc1Cl (stereo not given),outcome,[2],inactive
same,Potency,[3],inactive
same,outcome,[4],inactive
same,max response,[5],11.9%
same,outcome,[6],inactive
same,max response,[7],-7.96%
same,max response,[8],-7.55% (inactive)
same,activity change % (negative = inhibition),[9],4.04% (inactive)
same,Potency,[1],inactive
same,Potency,[10],inactive
